The list is not random: actives were taken first. Their share in the collection is about 4%.
CF NFkB block: blocks PAF-induced NF-kB reporter in cystic fibrosis cells; KKLEB NF-kB-GFP reporter, GFP fluorescence overnight; inhibition, % at 5 µM; 0.86% of 360,000 active; AID 588850;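 active = at least 50% inhibition at 5 µM, scaled per plate between neutral and stimulator controls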;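 note: PAF is a Pseudomonas aeruginosa culture filtrate used as stimulus; plate controls were PAF-stimulated DMSO wells for no effect and unstimulated DMSO wells for full effect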
Peg3 promoter: Peg3 promoter activity inhibition. HeLa PEG-Prom luciferase reporter, luminescence, overnight. inhibition, % at 20 µM. 1.7% of 360,000 active. AID 588405;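 active = inhibition of at least 50% at 20 µM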
TROY signal inh: inhibitors of TROY-dependent NF-kB signaling; Q293 LMP1-TROYcd NF-kB luciferase reporter, 4 h; inhibition, % at 10 µM; 0.98% of 360,000 active; AID 1347056;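 active = compounds whose plate-normalised and pattern-corrected inhibition of the luciferase reporter signal at the single screening dose is 50% or more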
TWEAK-Fn14 inh: TWEAK-Fn14 signaling inhibition; inhibition, % at 10 µM; TWEAK-stimulated Fn14 reporter cells, luciferase luminescence, 8 h; 2% of 360,000 active; in the data active = inhibition above about 50%
HIF-2a block: blocks HIF-2a reporter activity; 0.72% of 360,000 active; 786-0 RCC cells HIF-2a reporter, luciferase luminescence, overnight; inhibition, % at 18.8 µM; AID 624352;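 active = inhibition of the luminescence signal of 40% or more relative to plate controls, in a single-dose primary screen at 18.75 µM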
KKLEB tox: CF airway cell cytotoxicity counter-screen; KKLEB CF airway cells viability, ATPlite luminescence, overnight; stronger effect = lower value; cells stimulated with P. aeruginosa culture filtrate; activity change (cytotoxicity), % at 5 µM; 0.36% of 360,000 active;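 active = corrected activity change at or below -50% at 5 µM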
The depositor's hits bear a star; . = no result given.

SMILES	CF NFkB block	Peg3 promoter	TROY signal inh	TWEAK-Fn14 inh	HIF-2a block	KKLEB tox
O=C(NC(=S)Nc1ccc2oc(=O)ccc2c1)c1cccc(Cl)c1	26	-46	-11	-12	-45	-13
CN(C)S(=O)(=O)c1ccc(NC(=O)COc2cccc3c2OC(C)(C)C3)cc1	-17	24	2	-6	-5	15
Cc1ccc(C(=O)C[n+]2cccc3ccccc32)cc1	-4	-154	50*	32	-21	-2
CCN(CC)S(=O)(=O)c1cccc(NC(=O)c2ccc(-n3nc(C)cc3C)cc2)c1	-27	19	48	60*	1	22
COc1ccccc1/C=C1\CCCC2=C1Nc1nnnn1C2c1ccccc1OC (centres undefined)	46	101*	13	12	26	-12
Cn1c(OCC2CCCO2)nc2cc(-c3ccccc3)sc2c1=O (centres undefined)	-6	-64	3	-15	-122	0
CCOC(=O)C1(C)CCN1C(=O)c1cc(F)ccc1C (centres undefined)	-35	8	9	-1	3	2
S=C(NN=C1C2CC3CC(C2)CC1C3)Nc1ccccc1	5	-53	75*	94*	37	-1
O=C(Nc1ncccc1O)c1ccc(S(=O)(=O)NCc2ccco2)cc1	33	-3	-2	-18	-30	-20
COCC1CCCN(C(=O)c2cc(COc3ccc4ncccc4c3)on2)C1 (centres undefined)	2	-17	25	34	2	-8
O=C(/C=C/c1cn(CC(O)CN2CCCCC2)c2ccccc12)c1cccs1 (centres undefined)	-8	73*	-28	4	-17	-6
CCOc1cc(N2CCOCC2)c(OCC)cc1NC(=O)c1ccc(OCc2c(C)noc2C)c(OC)c1	-18	50*	10	15	7	15
COC(=O)CC1OCC=C2CN3CCC45C6=CC(=O)C(=O)C([N+](=O)[O-])=C6NC4C1C2CC35 (centres undefined)	30	9	6	11	7	-11
C[C@H]1CN([C@@H](C)CO)S(=O)(=O)c2ccc(Br)cc2O[C@@H]1CN(C)Cc1cccc(F)c1	-9	56*	9	17	16	-2
O=C1CCCc2cc3c(cc21)CC1(C3)Cc2cc3c(cc2C1)C(=O)CCC3	23	16	61*	35	28	-4
CC1CC(C)(C)Nc2ccc(N=O)cc21 (centres undefined)	71*	84*	35	80*	12	-20
O=C(N/N=C/c1cc2ccccc2nc1Cl)/C(=C/c1cccs1)NC(=O)c1ccccc1	-30	66*	4	17	18	10
COc1ccc(-c2sc3ccc(N4CCOCC4)cc3c2C#CCO)cc1	17	22	54*	90*	-27	0
CCOC(=O)/C=C/C(=O)Nc1ccc(S(=O)(=O)N(C)c2ccccc2)cc1	15	59*	26	48	19	-30
O=c1ccc2c([nH]1)CCCCCCCCCC2	-3	54*	-8	-25	30	5
CC(=O)N1CCN(S(=O)(=O)c2ccc3c(c2)CCC(=O)N3)CC1	14	-12	-7	-6	11	-1
CC1CCN(CCCNC(=O)c2cc3c(Cl)nc4ccccc4c3s2)CC1	-39	53*	-41	-50	25	-18
Cc1cc(C)c2nc3nc(C)c(C)cc3c(N)c2c1	-115	66*	-81	-81	-10	-3
COc1ccccc1N(C(=O)c1snc(C(N)=O)c1N)C(C(=O)NC1CCCC1)c1ccc2ncccc2c1 (centres undefined)	13	25	-34	9	25	-7
CN1N=C(C(C)(C)C)CSC1=Nc1ccc(F)cc1	9	2	-10	66*	7	-14
SMILES	CF NFkB block	Peg3 promoter	TROY signal inh	TWEAK-Fn14 inh	HIF-2a block	KKLEB tox
N#Cc1c(SCC(=O)O)nc(N2CCCCC2)c2c1CCCC2	-10	21	5	-4	29	1
CSCCOC(=O)C1=C(C)NC(=O)NC1c1ccc2c(c1)OCO2 (centres undefined)	-10	13	8	-6	19	6
CC(C)n1[nH]c2ccccc2c1=O	16	6	-2	9	-14	-27
CC(=O)c1ccc(N2CCN(C(=O)c3cc(-c4cccnc4)nc4ccc(Br)cc34)CC2)cc1	-8	16	-5	5	-22	-4
COc1ccc(-c2csc(NC(=O)CCNC(=O)c3ccco3)n2)cc1	-13	-1	-3	-25	2	-9
CCCCNc1cc(NC(C)=O)cc2cc(OC)c(OC)cc12	-2	9	14	9	7	5
COc1cc(/C=C2\SC(=S)N(N3CCOCC3)C2=O)cc(OC)c1OC	-4	7	-6	4	12	2
N=c1c(S(=O)(=O)c2ccc(Cl)cc2)cc2c(=O)n3ccccc3nc2n1Cc1ccco1	18	36	31	53*	8	-18
CCCCCCCCCCCCC/C=C/[C@@H](O)[C@@H](N)CO	-8	55*	-5	-30	6	-1
CC(=O)c1ccc(N=Nc2ccc(N)cc2)cc1	-23	-72	11	69*	-51	0
Cc1ccc(NC(=O)c2sc(Cl)nc2C)c(C)c1	-3	-24	-23	-8	-12	20
Cc1ccc(S(=O)(=O)N2CCCCC2)cc1NC(=O)CSc1ncnc2ccccc12	33	26	-5	34	33	-8
O=C(CNC(=O)c1ccc(Br)o1)NCc1ccc(F)cc1	15	10	2	2	14	-7
c1ccc(-c2cnc(-c3ccccc3)nc2)cc1	-8	-135	1	67*	-298	-16
COc1cccc(NC(=O)CN(C)C(=O)c2cc(-c3cccc(Br)c3)nc3ccccc23)c1	-25	71*	39	47	-9	-7
CCOC(=O)Cc1csc(N/N=C/c2cccc([N+](=O)[O-])c2)n1	-7	-39	-13	-11	-32	6
CCCCN1CC(COCc2ccccc2)Oc2cccc(Oc3ccc(OC)cc3)c2S1(=O)=O (centres undefined)	6	4	-4	-6	15	8
O=C(CCc1ccccc1)NNC(=O)Nc1ccc(F)c(Cl)c1	9	15	5	6	16	18
Cc1ccc2oc(/N=C(\N)NC(=O)C3CC3)nc2c1	-8	-150	31	64*	-123	-1
CC1=NNC(=O)C1CC(=O)N/N=C/c1cccs1 (centres undefined)	4	9	54*	-14	10	-1
COc1ccc(NC(C)=O)cc1NC(C)C(=O)Nc1ccc(F)cc1 (centres undefined)	-4	5	-3	-3	14	-2

Bioassay records deposited in PubChem BioAssay by Sanford-Burnham Center for Chemical Genomics.
